Screen size: about 330,000 compounds; about 1,900 (0.58%) were called active. Another 4% or so got no clear call; they are omitted. No stated cut-off is given here; in the data, inconclusive means inhibition above about 70% without an active follow-up result; inactive means below that. Only a sample is shown. Potency and affinity values are given separately.
Test: M. tuberculosis growth inhibition, HTS (AID 449762);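 further: bacterial growth assessed after seven days of incubation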
Details: M. tuberculosis H37Rv growth inhibition, 7H9 media; at 25 µM; hits give high values

Row | Structure (SMILES) | inhibition
1 | COc1ccc(NC(=O)C(=S)NC2CCCCC2)cc1 | 8.92% (inactive)
2 | C=CCc1c(C)nc(C)nc1N/N=C/c1ccccc1 | -2.25% (inactive)
3 | C=CCc1c(C)nc(C)nc1N/N=C/c1ccc(F)cc1 | 6.56% (inactive)
4 | C#CCOCCOCCOCCNc1nc(N2CCN(C(=O)[C@H](CCC(=O)O)n3cc([C@@H](N)[C@H](C)CC)nn3)CC2)nc(N2CCN(C(=O)[C@H](CCC(=O)O)n3cc([C@@H](N)CCSC)nn3)CC2)n1 | 3.47% (inactive)
5 | O=C1C=C(c2ccc3c(c2)oc2ccccc23)C[C@@H](c2ccc3c(c2)OCO3)C1 | 36.8% (inactive)
6 | c1ccc(C2[C@H]3CN(CC4CCCCC4)[C@H](c4ccccc4)C34CC2(c2ccccc2)C4)cc1 (stereo not given in full) | 2.3% (inactive)
7 | FC(F)(F)c1ccc(C2[C@H]3CN(CC4CCCCC4)[C@H](c4ccccc4)C34CC2(c2cccnc2)C4)cc1 (stereo not given in full) | 58% (inactive)
8 | CC(C)(C#CCCCCC#CC(C)(C)[N+](C)(C)C)[N+](C)(C)C | -2.46% (inactive)
9 | Cc1ccc(/C=C/C(=O)c2ccc(C)cc2)cc1 | -12.1% (inactive)
10 | Cc1ccc(C(=O)/C=C/C(=O)O)cc1 | -2.7% (inactive)
11 | Cc1cc(Nc2ccc(C(=O)O)cc2)n2nc(C)nc2n1 | -2.73% (inactive)
12 | O=C(Nc1ccccc1)c1nc2ccccc2s1 | 23.7% (inactive)
13 | O=C(COc1ccccc1)Nc1nnc(-c2ccccc2Cl)o1 | 28.7% (inactive)
14 | OC1CCCN(Cc2nc(Cc3ccccc3Cl)no2)C1 (stereo not given) | -6.97% (inactive)
15 | CCCCC[C@@H](O)c1cc2ccccc2c(=O)o1 | -0.25% (inactive)
16 | O=C(O)c1ccccc1Nc1cccc(OCc2ccc3ccccc3n2)c1 | -1.2% (inactive)
17 | CCc1ccc2c(c1)C(c1ccc(N3CCOCC3)cc1)=NNC(c1ccncc1)=N2 | 44.4% (inactive)
18 | CCOC(=O)C1CCCN(C(=O)CCCn2c(=O)c3cccn3c3cccnc32)C1 (stereo not given) | 1.46% (inactive)
19 | Cc1ccc(N2CC(C(=O)N3CCC(C(=O)Nc4ccc(Br)cc4)CC3)CC2=O)cc1 (stereo not given) | 32.6% (inactive)
20 | CCc1ccc(N=c2c([N+](=O)[O-])nn(-c3ccccc3)n2O)cc1 | 64.6% (inactive)
21 | COc1ccccc1N=c1c2c([N+](=O)[O-])cc([N+](=O)[O-])cc2n(O)n1-c1ccccc1OC | -0.38% (inactive)
22 | COc1ccc(C(=O)N(CC2CCCO2)C(C(=O)NC2CCCC2)c2ccc(C)cc2)cc1OC (stereo not given) | -13.5% (inactive)
23 | COc1ccc(C(=O)CN2CC(C)SC2=Nc2ccc(Cl)cc2)cc1 (stereo not given) | 13.6% (inactive)

Row | Structure (SMILES) | inhibition
24 | CN(C)/C=C1/OC(=O)C(C#N)=C1c1ccc(Cl)cc1 | -3.95% (inactive)
25 | O=C1O/C(=C/c2ccccc2)c2ccccc21 | 4.48% (inactive)
26 | O=C1CC(c2ccc(Cl)cc2)CC(=O)C1CS(=O)(=O)c1ccccc1 (stereo not given) | 5.94% (inactive)
27 | CCC(=O)N1N=C(c2ccc(NS(=O)(=O)c3ccccc3)cc2)CC1c1ccco1 (stereo not given) | 1.78% (inactive)
28 | CCn1c(=O)c2c(nc3n2CCCN3CCc2ccccc2)n(C)c1=O | 6.27% (inactive)
29 | COc1ccc(Cc2c(C)nc(N)nc2Cl)cc1 | 8.87% (inactive)
30 | Cc1nc(N)nc(Cl)c1Cc1ccc(Cl)cc1 | 0.95% (inactive)
31 | COc1cc(OC)cc(C(=O)NCC(=O)OCC(=O)N2CCc3ccccc32)c1 | 5.39% (inactive)
32 | Cc1cc2c(nn1)CCc1c-2no[n+]1[O-] | -1.95% (inactive)
33 | O=C(CN1CCN(c2nc(-c3ccccc3)cs2)CC1)Nc1ccc2c(c1)OCO2 | -7.77% (inactive)
34 | O=C(CN1CCN(c2ncccn2)CC1)NCc1ccc2c(c1)OCO2 | -8.33% (inactive)
35 | O=C1C2CC=C(Cl)CC2C(=O)N1CC1Cc2ccccc2CO1 (stereo not given) | -2.11% (inactive)
36 | N#Cc1cccc(NC(=O)CCc2ccc(S(=O)(=O)N3CCOCC3)cc2)c1 | 2.35% (inactive)
37 | CCOc1ccc2nc(N3CCCC(C(=O)NCCCN4C(C)CCCC4C)C3)sc2c1 (stereo not given) | 6.54% (inactive)
38 | CCOc1ccc(CCNC(=O)C2CCN(c3nnc(-n4cccc4)s3)CC2)cc1 | -2% (inactive)
39 | OCC[C@H]1C[C@@H](O)[C@H](O)[C@@]2(Cc3ccccc3CO2)O1 | -8.04% (inactive)
40 | O=C(CSc1nnc(Nc2ccccc2F)s1)NC(=O)CN1CCCC1=O | -10.7% (inactive)
41 | COc1ccc(OCc2cccc(C(=O)NN)c2)cc1 | 5.13% (inactive)
42 | Cc1nn(Cc2cccc(C(=O)Nn3cc([N+](=O)[O-])cn3)c2)c(C)c1[N+](=O)[O-] | 10.2% (inactive)
43 | CC1CCN(C(=O)Cn2nnc(-c3ccccc3)n2)CC1 | 5.98% (inactive)
44 | CC(C)(C)c1ccc(/C=C2/SC(N3CCCC3)=NC2=O)cc1 | 24.7% (inactive)
45 | Cc1ccsc1/C=C1\SC(N2CC(C)OC(C)C2)=NC1=O (stereo not given) | 67.9% (inactive)
46 | O=C1N=C(N2CCCC2)S/C1=C\c1ccccc1 | 0.89% (inactive)

Row | Structure (SMILES) | inhibition
47 | Cc1ccsc1/C=C1/SC(N2CC(C)OC(C)C2)=NC1=O (stereo not given) | 68.3% (inactive)
48 | COC(=O)C(CCCN1C(=O)c2ccccc2C1=O)(NC(C)=O)c1nnn(C)n1 (stereo not given) | -2.74% (inactive)
49 | COC(=O)c1cccc(-c2noc(-c3ccccc3F)n2)c1 | -2.87% (inactive)
50 | Cc1ccc(NC(=O)c2sccc2-n2cccc2)c(Cl)c1 | 4.85% (inactive)
51 | Cc1cccc(NC(=O)c2sccc2-n2cccc2)c1C | 6.88% (inactive)
52 | Cc1ccc2cc(CN(c3ccccc3C)S(=O)(=O)c3ccccc3)c(=O)[nH]c2c1 | 11.1% (inactive)
53 | Nc1sccc1C(=O)c1ccccc1 | -3.41% (inactive)
54 | CNC(=O)c1ccsc1NC(=O)c1ccccc1 | -14.7% (inactive)
55 | Cc1cc(OCC(O)CNC(C)(C)C)ccc1Cl (stereo not given) | -5.73% (inactive)
56 | COc1ccc(CCNCC(O)COc2ccc(Cl)cc2)cc1OC (stereo not given) | -0.15% (inactive)
57 | Cc1cc(C)c(OCC(=O)OCC(=O)NC2CCCCCCC2)c(C)c1 | -6.93% (inactive)
58 | CCN(CC)S(=O)(=O)c1ccc(C(=O)NNC2=NS(=O)(=O)c3ccccc32)cc1 | -5.34% (inactive)
59 | COc1ccccc1N1CCN(Cc2nc3ccsc3c(=O)[nH]2)CC1 | -2.58% (inactive)
60 | O=c1[nH]c(CN2CCN(c3ccccc3Cl)CC2)nc2ccsc12 | 6.57% (inactive)
61 | COC(=O)C1=C(c2c(C)noc2C)C[C@@H]2CC[C@H]1N2C(=O)N1CCC(C)CC1 | -12.5% (inactive)
62 | COc1ccc(-c2nnc(SCc3ccc(C(=O)O)cc3)n2C)cc1OC | 2.72% (inactive)
63 | COc1ccc(C(=O)C2CCN(C(=S)NCC3CCCO3)CC2)cc1 (stereo not given) | 0.55% (inactive)
64 | CC(C)=CCC[C@](C)(O)C1CC[C@]2(C)C1[C@H](O)CC1[C@@]3(C)CC[C@H](O[C@@H]4O[C@H](CO)[C@@H](O)[C@H](O)[C@H]4O[C@@H]4O[C@H](CO)[C@@H](O)[C@H](O)[C@H]4O)C(C)(C)C3CC[C@]12C (stereo not given in full) | -2.47% (inactive)
65 | CC(C)=CCC[C@](C)(O[C@@H]1O[C@H](CO[C@@H]2OC[C@@H](O)[C@H](O)[C@H]2O)[C@@H](O)[C@H](O)[C@H]1O)C1CC[C@]2(C)C1[C@H](O)CC1[C@@]3(C)CC[C@H](O[C@@H]4O[C@H](CO)[C@@H](O)[C@H](O)[C@H]4O)C(C)(C)C3CC[C@]12C (stereo not given in full) | 1.5% (inactive)
66 | N#Cc1cc(Nc2c(N)nc[nH]c2=O)c([N+](=O)[O-])cc1C#N | -9.11% (inactive)
67 | CCc1ccccc1OCCCOc1ccc(OC)cc1 | 3.7% (inactive)
68 | Cc1[nH]c2ccccc2c1C(=O)COC(=O)c1ccccc1O | -1.43% (inactive)
69 | O=C(COC(=O)c1ccc([N+](=O)[O-])s1)NCc1ccccc1 | 40.3% (inactive)

Row | Structure (SMILES) | inhibition
70 | CC(C)[C@H](NC(N)=O)C(=O)NNC(=O)COc1cccc(C(F)(F)F)c1 | -1.74% (inactive)
71 | CC(C)NC(=O)COc1ccc(OCc2ccccc2)cc1 | -4.33% (inactive)
72 | CCOc1ccc(NC(C)=O)cc1 | 3.93% (inactive)
73 | CC(C)Oc1ccc(NC(N)=O)cc1 | -11.6% (inactive)
74 | CCOC(=O)C(=O)Nc1ccc(OCc2ccccc2)cc1 | 62.7% (inactive)
75 | Cc1ccc(S(=O)(=O)n2nc(-n3c(C)ccc3C)c3c(F)cccc32)c2ccccc12 | 11.8% (inactive)
76 | O=C(N/N=C/C=C/c1ccccc1[N+](=O)[O-])c1cccs1 | -11.8% (inactive)
77 | O=C(N/N=C/C=C/c1ccc([N+](=O)[O-])cc1)c1cccs1 | 3.01% (inactive)
78 | Cc1noc(NS(=O)(=O)c2ccc(NC(=O)C(C)(C)C)cc2)c1C | 3.27% (inactive)
79 | C=CCNC(=O)Cc1ccc(S(=O)(=O)N2CCOCC2)s1 | -1.17% (inactive)
80 | COc1cc(C(C)=O)ccc1OCC(O)Cn1nc(C)c(Br)c1C (stereo not given) | 3.09% (inactive)
81 | NS(=O)(=O)c1ccc(CNC(=O)c2ccc3ccccc3n2)cc1 | 7.68% (inactive)
82 | O=C(Cc1cn2ccsc2n1)Nc1nc2c(s1)CN(Cc1ccccc1)CC2 | -6% (inactive)
83 | O=C(Cc1cn2ccsc2n1)Nc1nc2c(s1)CCCC2 | -0.56% (inactive)
84 | COc1ccc(S(=O)(=O)Nc2c3ccccc3nc(=O)n2-c2ccccc2)cc1 | 5.16% (inactive)
85 | O=C1CCC(C(=O)N(Cc2cccs2)C2(C(=O)NC3CCCCC3)CCCCC2)N1 (stereo not given) | 1.48% (inactive)
86 | O=C1C=C(c2ccc(Oc3ccccc3)cc2)C[C@@H](c2ccc(F)cc2)C1 | 24.8% (inactive)
87 | CCOc1ccc(OCCCC(=O)Nc2cc(Cl)ccc2-n2cncn2)cc1 | 9.23% (inactive)
88 | N#CC(C#N)=C1CCc2ccccc2N1 | -3.11% (inactive)
89 | CCCCOC(=O)/C(=C\c1ccc([N+](=O)[O-])o1)NC(=O)c1ccccc1 | -4.98% (inactive)
90 | O=C(NCCO)/C(=C\c1ccc([N+](=O)[O-])o1)NC(=O)c1ccccc1 | 59% (inactive)
